Results on 8 compounds are retold here after PubChem BioAssay (NCI).

Compounds without any hit were thinned out: in the full panel of roughly 83,000, 20% have a hit.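 Cells were grown in 96-well plates and exposed to the test compound at a single concentration for 48 hours; results are reported as percent growth, with values below 10 considered active.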 Values without a mark were called inactive. Active and inactive are the calls of the source.

Some test systems named below: EKVX NSCLC; SN12C renal; UO-31 renal; TK-10 renal; ACHN renal; CAKI-1 renal; A498 renal; CCRF-CEM leukemia; MOLT-4 leukemia; SR leukemia; RPMI-8226 leukemia; OVCAR-8 ovarian; OVCAR-5 ovarian; OVCAR-4 ovarian; SK-OV-3 ovarian; IGROV1 ovarian; HS 578T breast; NCI/ADR-RES ovarian; T-47D breast; OVCAR-3 ovarian.
Holding throughout (experiment): NCI-60 one-dose screen, 48 h (100 = growth as untreated, 0 = no growth, -100 = all killed)
What all share (conditions): 10 µM unless noted

Regarding `C[C@@H]1CN(c2ccc3ncc(C#Cc4cncc(C(=O)Nc5ccc(CN6CCN(C)CC6)c(C(F)(F)F)c5)c4)n3n2)C[C@H](C)O1`, the growth with EKVX NSCLC is -18.9% (active); in the assay on SN12C renal it was -26.7% (active); in the assay on UO-31 renal it was -87.9% (active); with TK-10 renal, -91.1% (active); with ACHN renal it was -94% (active); in the assay on CAKI-1 renal, -94.1% (active). Moreover, the growth was -90.4% (active) with A498 renal; 3.83% (active) in the assay with CCRF-CEM leukemia; 1.65% (active) in the assay with MOLT-4 leukemia; -24.3% (active) in the assay on SR leukemia; -2.52% (active) in the assay on RPMI-8226 leukemia; 0.405% (active) in the assay on OVCAR-8 ovarian. The growth with OVCAR-5 ovarian was -35.4% (active); in the assay with OVCAR-4 ovarian it was -10.1% (active); in the assay with SK-OV-3 ovarian, -76.5% (active); with IGROV1 ovarian, -5.72% (active); with HS 578T breast, -37% (active); in the assay on NCI/ADR-RES ovarian, -8.65% (active). Also, in the assay on T-47D breast, the growth was 15%.

As to `O=C(c1ccc(O)cc1)C1[C@H](c2ccc(Cl)cc2)[C@@H](c2ccccc2)NC12C(=O)Nc1ccc(Cl)cc12` (some centres undefined), the growth in the assay on EKVX NSCLC is 48.1%; in the assay with SN12C renal, -1.78% (active); in the assay with UO-31 renal it was 35.4%; with TK-10 renal it was 66.9%; in the assay with ACHN renal it was 16.8%; in the assay on CAKI-1 renal, 29.5%. The growth with A498 renal was 50.8%; in the assay on CCRF-CEM leukemia, 40.4%; in the assay on MOLT-4 leukemia, 10.3%; in the assay on SR leukemia it was 9.52% (active); in the assay on RPMI-8226 leukemia, 26.4%; in the assay with OVCAR-8 ovarian, 47.7%. The growth with OVCAR-5 ovarian is 68.8%; in the assay on OVCAR-4 ovarian, 47.1%; in the assay with SK-OV-3 ovarian it was 94.6%; with IGROV1 ovarian it was 38.9%; with HS 578T breast it was 60.5%; with NCI/ADR-RES ovarian, 36.2%. In addition, in the assay with T-47D breast, the growth was 31.4%.

As to `CCCCN1C(=O)/C(=c2\sc3n(c2=O)C2C(NN=3)N(CC)C(=O)N2CC)c2cc(Cl)ccc21` (centres undefined), the growth in the assay on EKVX NSCLC is 80.7%; with SN12C renal it was 82%; in the assay with UO-31 renal it was 63%; in the assay with TK-10 renal it was 132%; in the assay on ACHN renal, 64.5%; in the assay on CAKI-1 renal it was 50.7%. The growth with A498 renal is 27.6%; in the assay on CCRF-CEM leukemia, 72.2%; with MOLT-4 leukemia, 74.5%; in the assay with SR leukemia, 14.1%; in the assay with RPMI-8226 leukemia, 70.2%; in the assay with OVCAR-8 ovarian it was 95.6%. Further, the growth is 92.7% in the assay with OVCAR-5 ovarian; 89.7% with OVCAR-4 ovarian; 65.3% in the assay on IGROV1 ovarian; 71.8% in the assay on OVCAR-3 ovarian; 66.9% in the assay on HS 578T breast; 79.4% with NCI/ADR-RES ovarian. The growth in the assay with T-47D breast was 75%.

`CCOC(=O)c1c(NC(=O)c2cccc(C(F)(F)F)c2)sc2cc(O)ccc12`: the growth is 84.8% in the assay on EKVX NSCLC; 89.4% in the assay on SN12C renal; 60.1% in the assay on UO-31 renal; 183% in the assay with TK-10 renal; 93.4% in the assay with ACHN renal; 96.7% with CAKI-1 renal. In addition, the growth was 77.1% in the assay on A498 renal; 63.5% in the assay on CCRF-CEM leukemia; 81.6% with MOLT-4 leukemia; 101% in the assay on SR leukemia; 73.9% in the assay with RPMI-8226 leukemia; 105% in the assay with OVCAR-8 ovarian. Moreover, the growth in the assay on OVCAR-5 ovarian was 98.4%; in the assay on OVCAR-4 ovarian it was 104%; with IGROV1 ovarian, 75.7%; with OVCAR-3 ovarian, 98.6%; in the assay on HS 578T breast it was 88.1%; in the assay with T-47D breast it was 64%.

Consider `CN1C(=S)N(C)C2C1NN=C1SC(c3ccccc3)=CC(=O)N12` (centres undefined), for which the growth is 80.9% with EKVX NSCLC; 96.2% with SN12C renal; 88.3% in the assay on UO-31 renal; 97.7% in the assay on TK-10 renal; 96.8% in the assay with ACHN renal; 90.8% in the assay on CAKI-1 renal. Also, the growth in the assay with A498 renal was 103%; in the assay on CCRF-CEM leukemia, 91%; in the assay with MOLT-4 leukemia, 89.8%; with SR leukemia it was 65.4%; in the assay with RPMI-8226 leukemia it was 93.9%; in the assay on OVCAR-8 ovarian it was 94.4%. Besides, the growth is 103% in the assay with OVCAR-5 ovarian; 85.7% in the assay with OVCAR-4 ovarian; 97.5% in the assay on IGROV1 ovarian; 107% in the assay with HS 578T breast; 97.6% in the assay with NCI/ADR-RES ovarian; 69.5% in the assay on T-47D breast.

`O=C1c2c(c3c4cc(Br)ccc4[nH]c3c3ccc4ccccc4c23)C(=O)N1CCO`: the growth in the assay on EKVX NSCLC was 100%; in the assay on SN12C renal, 89.5%; in the assay with UO-31 renal it was 78%; in the assay on TK-10 renal, 160%; in the assay with ACHN renal it was 73.7%; with CAKI-1 renal it was 69.6%. The growth with A498 renal was 90.6%; with CCRF-CEM leukemia, 64.6%; with MOLT-4 leukemia, 70.5%; with SR leukemia, -6.75% (active); in the assay on RPMI-8226 leukemia, 80.3%; in the assay with OVCAR-8 ovarian, 85.2%. Further, the growth with OVCAR-5 ovarian was 108%; in the assay on OVCAR-4 ovarian, 104%; with SK-OV-3 ovarian, 89.3%; in the assay on IGROV1 ovarian, 73.9%; with HS 578T breast, 103%; in the assay on NCI/ADR-RES ovarian, 90.5%. Also, the growth in the assay on T-47D breast is 51.5%.

Consider `COc1ccc(CNS(=O)(=O)/N=C2\NC(=O)NC2=C(Cl)Cl)cc1`, for which the growth with EKVX NSCLC is 83.2%; with SN12C renal, 20.7%; with UO-31 renal, 48.9%; in the assay with TK-10 renal, 41.6%; with ACHN renal, 32.7%; in the assay on CAKI-1 renal it was 45.9%. Besides, the growth was -9.6% (active) with A498 renal; 15.8% in the assay on CCRF-CEM leukemia; 19% in the assay with MOLT-4 leukemia; 20.5% with SR leukemia; 15.3% in the assay on RPMI-8226 leukemia; 10.8% in the assay with OVCAR-8 ovarian. The growth in the assay with OVCAR-5 ovarian is 37.2%; in the assay on OVCAR-4 ovarian, 69.1%; in the assay on IGROV1 ovarian, 43.5%; in the assay on OVCAR-3 ovarian it was 30%; in the assay on HS 578T breast, 44%; in the assay with T-47D breast it was 44%.

With `N[C@@H](Cc1cn(-c2ccnc3ccccc23)nn1)C(=O)O`, the growth was 98.5% in the assay on EKVX NSCLC; 93.2% in the assay on SN12C renal; 88.2% in the assay on UO-31 renal; 101% with TK-10 renal; 96.1% in the assay with ACHN renal; 97.3% in the assay with CAKI-1 renal. Moreover, the growth in the assay with A498 renal is 110%; with CCRF-CEM leukemia, 103%; in the assay with MOLT-4 leukemia, 107%; with SR leukemia it was 95.1%; in the assay on RPMI-8226 leukemia, 106%; in the assay on OVCAR-8 ovarian it was 104%. Further, the growth was 101% in the assay on OVCAR-5 ovarian; 109% in the assay with OVCAR-4 ovarian; 101% with SK-OV-3 ovarian; 102% in the assay with IGROV1 ovarian; 109% in the assay with HS 578T breast; 103% in the assay on NCI/ADR-RES ovarian. For the same compound, in the assay on T-47D breast, the growth was 101%.
